# ALR inh = blocks human ALR sulfhydryl oxidase activity; P55789; purified ALR, DTT oxidation, H2O2 HRP-luminol luminescence; inhibition, % (no concentration beside the values); actives 3.8% (n = 290,000); AID 485317;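 active means mean replicate inhibition above about 79%, with every replicate also reaching it, limit read from the data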
# Target sequence (P55789 whole entry, looked up): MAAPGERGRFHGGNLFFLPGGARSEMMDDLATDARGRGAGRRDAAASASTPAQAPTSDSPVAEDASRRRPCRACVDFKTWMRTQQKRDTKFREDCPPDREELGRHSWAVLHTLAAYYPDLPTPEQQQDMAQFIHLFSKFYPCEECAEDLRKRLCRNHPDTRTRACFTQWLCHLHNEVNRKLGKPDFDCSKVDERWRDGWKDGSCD
# APOBEC3G inh = inhibitors of human APOBEC3G DNA deaminase; Q9HC16; recombinant A3G, ssDNA deamination FAM/TAMRA fluorescence; inhibition, % at 20 µM; actives 0.28% (n = 330,000); AID 493012;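 active means inhibition of at least 40% at 20 µM, with no more than 30% in the related APOBEC3A deaminase screen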;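 further: plate controls were DMSO wells with A3G for no effect and wells lacking A3G enzyme for full effect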
# aDG glyco act = increases alpha dystroglycan glycosylation; actives 0.22% (n = 360,000); Pro5-aDG cells, alpha-DG glycosylation AlphaScreen (IIH6); 0% Pro5, 100% B10-LARGE cell signal; activation, % at 10 µM;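 active means activation of at least 8% versus controls, or a plate z-score of at least 8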;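 further: Pro5 are CHO cells carrying HIG-tagged alpha-DG that lacks glycosylation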
# A3A deaminase = human APOBEC3A DNA deaminase inhibition | P31941 | recombinant A3A, FAM/TAMRA ssDNA deamination fluorescence | inhibition, % at 20 µM | actives 0.41% (n = 330,000) | AID 493011;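 active means at least 40% inhibition at 20 µM here, with at most 30% in a related deaminase screen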;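 further: plate controls were A3A with DMSO for no effect and wells lacking A3A enzyme for full effect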
# Target sequence (P31941 whole entry, looked up): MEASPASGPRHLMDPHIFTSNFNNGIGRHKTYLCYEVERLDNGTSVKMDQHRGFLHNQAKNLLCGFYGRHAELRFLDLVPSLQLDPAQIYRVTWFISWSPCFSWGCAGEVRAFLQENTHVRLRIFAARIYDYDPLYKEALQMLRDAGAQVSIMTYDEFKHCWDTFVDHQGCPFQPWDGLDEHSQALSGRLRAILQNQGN
# PHOSPHO1 block = blocks human PHOSPHO1 phosphatase activity; inhibition, % at 13.3 µM; Q8TCT1; recombinant PHOSPHO1, absorbance phosphatase assay; actives 1.1% (n = 290,000); AID 1565; in the data active means inhibition above about 60%
# rCAG binder = binds r(CAG) RNA repeats | r(CAG) RNA repeat, TO-PRO-1 dye displacement fluorescence | inhibition, % at 3 µM | actives 1.3% (n = 370,000);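 active means inhibition above the plate cutoff, the mean of all test compounds on that plate plus 3 SD, cut at about 35% in these data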;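 further: 0% = DMSO alone and 100% = 100 µM mitoxantrone as full dye displacement; higher means more dye released from RNA so lower well fluorescence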
# rCAG binder conf = r(CAG) RNA repeat binding, confirmation; TO-PRO-1 dye displacement fluorescence; shares compounds with rCAG binder; inhibition, % at 3 µM; actives 70% (n = 4,300);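 active means inhibition above a per-plate cutoff, the mean inhibition of sample wells plus 3 SD, cut at about 35% in these data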;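 further: loss of TO-PRO-1 fluorescence as compound displaces dye from 1x1 AA loop RNA; 0% = DMSO only wells and 100% = 100 µM mitoxantrone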
# DNA CAG counter = DNA CAG dye complex inhibition counter-screen. d(CAG) DNA oligo TO-PRO-1 dye displacement, fluorescence. AID 652068. shares compounds with rCAG binder. inhibition, % at 3 µM. actives 94% (n = 4,300);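 active means inhibition above its plate's cutoff, the mean test-well inhibition plus 3 SD, cut at about 4.8% in these data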;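 further: 0% = DNA dye mix with DMSO and 100% = 100 µM mitoxantrone; hits displace the dye from DNA and so lower well fluorescence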
# Active calls of the source: *; · = no result given. Rows were chosen to be rich in hits. Some 5.4% of all compounds tested hit in one or more screens of this group.
SMILES,ALR inh,APOBEC3G inh,aDG glyco act,A3A deaminase,PHOSPHO1 block,rCAG binder,rCAG binder conf,DNA CAG counter
S=C(NCc1cccnc1)Nc1ccc(Oc2ccccc2)cc1,12,-4,1,-3,32,-2,·,·
C/C(CC(=O)Nc1ccc(Cl)c(C(F)(F)F)c1)=N\NC(=O)c1ccccc1O,-1,-6,0,2,-12,53*,9,4
COc1ccc(/C=C/C(Cc2cccc(C(C)=O)c2)c2ccc(C)cc2)cc1 (configuration not stated),·,·,·,·,·,5,·,·
Cc1cc2c(nc1C)CCCN2Cc1ccccn1,·,·,·,·,·,4,·,·
Cn1ncc2c(Nc3ccc(Cl)c(Cl)c3)ncnc21,·,-6,0,-6,41,5,·,·
COc1cc(C(c2c(C(=O)O)[nH]c3ccccc23)c2c(C(=O)O)[nH]c3ccccc23)ccc1OCc1ccccc1,-6,-2,0,-5,25,94*,90*,68*
CCc1nnc(NC(=O)c2ccc3ccccc3n2)s1,·,-9,1,1,-100,0,·,·
Oc1ccc(N=Nc2c(O)ccc3ccccc23)cc1,18,4,0,7,-2,41*,34,17*
COc1ccc2nc(C(C)O)[nH]c2c1 (configuration not stated),-47,0,1,3,8,-3,·,·
COc1ccc(NC(=S)NNc2ccc([N+](=O)[O-])cc2S(=O)(=O)Nc2ccc(C)cc2C)cc1,-2,-5,0,-1,27,39*,81*,45*
O=C(NCCc1c[nH]c2ccccc12)OCc1cn(Cc2ccccc2Cl)nn1,·,·,·,·,·,5,·,·
CN1C(=O)/C(=C\c2ccccc2OCc2ccccc2)SC1=S,-12,0,0,0,26,3,·,·
CC(C)(C)c1ccc(CC(=O)N2CCC2(C)C(=O)NS(=O)(=O)c2ccc(F)cc2F)cc1 (configuration not stated),·,·,0,·,·,41*,30,6.1*
CCN(CC)c1ccc(C=Nn2c(-c3ccc(F)cc3)n[nH]c2=S)c(O)c1,·,·,·,·,·,64*,52*,16*
CCCc1cn(-c2ccc3c(c2)[C@@]2(CC(=O)N(C)C2c2ccccc2)C(=O)N3CC(C)C)nn1 (some centres not stated),·,·,·,·,·,0,·,·
CCN(c1ccc(OC)cc1)S(=O)(=O)c1nnc(NC(=O)COc2ccccc2)s1,-5,0,0,-1,41,66*,54*,19*
C=C1c2cccc(O)c2C(O)=C2C(=O)[C@]3(O)C(O)=C(C(N)=O)C(=O)[C@@H](N(C)C)[C@@H]3[C@@H](O)[C@H]12,36,91,0,98,-8,85*,24,9.8*
Oc1ccc(/C=C/c2ccc3cccc(O)c3n2)cc1Br,9,-25,0,-12,36,50*,29,14*
NC(c1csc(NC(=O)Nc2ccccc2)n1)C1CCCCC1 (configuration not stated),·,·,5,·,·,42*,24,4.8*
O=C(/C=C/c1ccc(F)cc1)Nc1ccc(S(=O)(=O)Nc2ncccn2)cc1,-3,-4,0,1,6,7,·,·
COc1cc(C(=O)Nc2scc(-c3ccc(Br)cc3)c2C(=O)O)cc(OC)c1OC,54,0,0,1,·,39*,86*,53*

# Source: PubChem
